Results published in PubChem BioAssay (EPA / NIEHS).
Values joined by “and” are separate entries in the source; they are usually repeats but may differ in a detail not shown here. Identical values can stand only once. Some compounds were tested as several samples or in several runs, with calls that do not always agree. Active and inactive are the calls of the source. Rule for the calls: active = hit-call score of the fitted dose curve at least 0.9, where 1 is the maximum; inactive = score below 0.9.

How the values were obtained:
Details in all cases: mRNA level, 48 h; actives raise or lower the signal
[1] = read-out: DNA damage-inducible transcript 3 (DDIT3), DDIT3 (gene 1649); assay: LTEA_HepaRG_DDIT3: Life Technologies and Expression Analysis (LTEA) Assay for DNA damage-inducible transcript 3 (DDIT3) using HepaRG (AID 2283488)
Method in brief: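 qRT-PCR readout (Fluidigm TaqMan), housekeeping-normalized to ACTB, GAPDH, POLR2A. HepaRG cells, 48 h exposure, 8-point half-log series from 100 uM in 0.5% DMSO, duplicates. Gain or loss of signal fitted against DMSO baseline.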

[2] = read-out: Pro-epidermal growth factor (Homo sapiens) (UniProt P01133); assay: LTEA_HepaRG_EGF: Life Technologies and Expression Analysis (LTEA) Assay for Epidermal growth factor (EGF) using HepaRG (AID 2283489)
Method in brief: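 HepaRG, 48 h dosing, 100 uM top, half-log x8, 0.5% DMSO. Readout: TaqMan qRT-PCR (Fluidigm array), housekeeping-normalized. Gain or loss of signal fit vs DMSO.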

[3] = read-out: Early growth response protein 1 (EGR1) transcription factor, EGR1 (gene 1958); assay: LTEA_HepaRG_EGR1: Life Technologies and Expression Analysis (LTEA) Assay for Early growth response protein 1 (EGR1) transcription factor using HepaRG (AID 2283490)
Method in brief: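 EGR1 transcript levels quantified by qRT-PCR (Fluidigm arrays) against three housekeeping genes after 48 h chemical exposure of HepaRG cells. Eight-point half-log series topping at 100 uM, 0.5% DMSO vehicle, analyzed for gain or loss.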

[4] = read-out: Ezrin (EZR), EZR (gene 7430); assay: LTEA_HepaRG_EZR: Life Technologies and Expression Analysis (LTEA) Assay for Ezrin (EZR) using HepaRG (AID 2283491)
Method in brief: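 HepaRG, 48 h chemical exposure, 8-pt half-log series from 100 uM, 0.5% DMSO vehicle, duplicates. Read-out: EZR mRNA by TaqMan qRT-PCR (Fluidigm array), housekeeping-normalized; bidirectional curve fit vs DMSO baseline.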

[5] = read-out: Cytochrome P450 3A7 (Homo sapiens) (UniProt P24462); assay: LTEA_HepaRG_CYP3A7: Life Technologies and Expression Analysis (LTEA) Assay for CYP3A7 using HepaRG (AID 2283492)
Method in brief: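 Human HepaRG liver cells, 48 h post-plating, switched to serum-free induction medium and exposed in duplicate for 48 h. Dosing: 100 uM top, half-log dilutions, 8 points, 0.5% DMSO vehicle. Read-out: CYP3A7 mRNA, gain or loss fitted against DMSO baseline.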

CYP3A5 (gene 1577) = assay: LTEA_HepaRG_CYP3A5: Life Technologies and Expression Analysis (LTEA) Assay for CYP3A5 using HepaRG (AID 2283493)
Method in brief: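 qRT-PCR read-out: CYP3A5 transcript in HepaRG lysates, housekeeping-normalized (ACTB/GAPDH/POLR2A), fitted bidirectionally against 0.5% DMSO baseline. Exposure 48 h, eight half-log concentrations up to 100 uM, duplicates.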

[6] = read-out: Fatty Acid-Binding Protein 1 (FABP1), FABP1 (gene 2168); assay: LTEA_HepaRG_FABP1: Life Technologies and Expression Analysis (LTEA) Assay for Fatty Acid-Binding Protein 1 (FABP1) using HepaRG (AID 2283494)
Method in brief: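 FABP1 expression by TaqMan qRT-PCR, normalised to three housekeeping genes, in HepaRG cells after 48 h chemical treatment. Eight-point half-log series topping at 100 uM in 0.5% DMSO, duplicates; gain or loss fitted relative to vehicle.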

[7] = read-out: Cytochrome P450 7A1 (Homo sapiens) (UniProt P22680); assay: LTEA_HepaRG_CYP7A1: Life Technologies and Expression Analysis (LTEA) Assay for Cytochrome P450 7A1 (CYP7A1) using HepaRG (AID 2283496)
Method in brief: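 Using 0.5% DMSO as vehicle and baseline, chemicals were tested in duplicate over an 8-point range from 100 uM on HepaRG cells for 48 h; qRT-PCR signals were normalised to ACTB, GAPDH and POLR2A.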

[8] = read-out: Glutathione S-Transferase (GSTA2), GSTA2 (gene 2939); assay: LTEA_HepaRG_GSTA2: Life Technologies and Expression Analysis (LTEA) Assay for Glutathione S-Transferase (GSTA2) using HepaRG (AID 2283497)
Method in brief: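 GSTA2 transcript levels came from Fluidigm TaqMan qRT-PCR normalized to three housekeeping genes, fitted in both directions against DMSO. HepaRG cultures received chemicals for 48 h in serum-free induction medium (0.5% DMSO), 8 half-log concentrations up to 100 uM, duplicate.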

[9] = read-out: growth arrest and DNA damage 45 (GADD45G), GADD45G (gene 10912); assay: LTEA_HepaRG_GADD45G: Life Technologies and Expression Analysis (LTEA) Assay for growth arrest and DNA damage 45 (GADD45G) using HepaRG (AID 2283499)
Method in brief: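 Gain or loss of GADD45G mRNA, quantified by TaqMan qRT-PCR against three housekeeping genes, is fitted in both directions relative to 0.5% DMSO. Human HepaRG cultures receive test chemical for 48 h at up to 100 uM.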

Measured: AC50

Chain of Cytochrome P450 3A7 (Homo sapiens) (P24462 whole entry, looked up): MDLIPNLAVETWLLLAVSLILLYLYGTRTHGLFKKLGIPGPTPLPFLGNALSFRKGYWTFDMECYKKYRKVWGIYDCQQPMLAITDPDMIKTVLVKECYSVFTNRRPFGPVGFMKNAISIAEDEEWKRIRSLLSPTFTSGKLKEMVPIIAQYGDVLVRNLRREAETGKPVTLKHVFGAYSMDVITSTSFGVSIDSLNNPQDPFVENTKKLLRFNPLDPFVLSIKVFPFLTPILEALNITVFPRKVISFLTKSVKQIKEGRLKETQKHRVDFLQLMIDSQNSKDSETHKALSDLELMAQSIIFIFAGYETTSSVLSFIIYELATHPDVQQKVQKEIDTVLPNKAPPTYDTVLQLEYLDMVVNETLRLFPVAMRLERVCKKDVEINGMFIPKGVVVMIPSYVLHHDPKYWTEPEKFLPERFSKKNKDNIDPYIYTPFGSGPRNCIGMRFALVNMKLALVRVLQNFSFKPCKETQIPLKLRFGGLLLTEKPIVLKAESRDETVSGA

CCOP(=S)(OCC)Oc1nc(Cl)c(Cl)cc1Cl
active: [6] 50 µM | [7] 50 µM
inactive: all other assays above

CC(C)(C)c1cc(O)ccc1O
inactive: all assays above

O=C(O)C(Cl)(Cl)Cl
inactive: all assays above

C[C@]12CCC(=O)C[C@@H]1CC[C@@H]1[C@@H]2CC[C@]2(C)[C@@H](O)CC[C@@H]12
inactive: all assays above

CN(C)N=O
inactive: all assays above

CC(C)(OO)c1ccccc1
inactive: all assays above

C=C(C)C(=O)[O][Sn]([CH2]CCC)([CH2]CCC)[CH2]CCC
active: [1] 92.4 µM | [4] 93.5 µM | [5] 2.71 µM | CYP3A5 (gene 1577) 4.68 µM | [9] 1.21 µM
inactive: [3] | [6] | [8]

Cc1ccccc1N
inactive: all assays above

Oc1cccc2cccnc12
inactive: all assays above

CC(C)(c1ccccc1)c1ccc(O)c(C(C)(C)c2ccccc2)c1
active: [2] 29.4 µM | [3] 72.1 µM | [5] 80.8 µM | [6] 48.7 µM | [7] 58.2 µM
inactive: all other assays above

O=C1C2(Cl)C3(Cl)C4(Cl)C(Cl)(Cl)C5(Cl)C3(Cl)C1(Cl)C5(Cl)C24Cl (centres undefined)
inactive: [2] | [5]
active: [1] 89.4 µM | [3] 95.5 µM | [4] 91.3 µM | CYP3A5 (gene 1577) 92.4 µM | [6] 93.5 µM | [7] 20.6 µM | [8] 22.9 µM | [9] 59 µM

ClC1(Cl)C2(Cl)C3(Cl)C4(Cl)C(Cl)(Cl)C5(Cl)C3(Cl)C1(Cl)C5(Cl)C24Cl (centres undefined)
active: [5] 4.64 µM | [6] 3.49 µM
inactive: all other assays above

O=C(O)C(F)(F)C(F)(F)C(F)(F)C(F)(F)C(F)(F)C(F)(F)C(F)(F)C(F)(F)C(F)(F)C(F)(F)F
active: CYP3A5 (gene 1577) 21.4 µM | [7] 46.5 µM | [8] 47.8 µM
inactive: all other assays above

C[C@@H]1C[C@@H]([C@H](O)CC2CC(=O)NC(=O)C2)C(=O)[C@@H](C)C1
active: [2] 2.36 µM | [3] 91.8 µM | [4] 10.8 µM | [6] 13.2 µM | [8] 26.6 µM | [9] 2.24 µM
inactive: [1]

CCN1CCC2(CC1)COc1cc3c(cc12)N(C(=O)c1ccc(-c2ccc(-c4nnc(C)o4)cc2C)cc1)CC3
active: [1] 11.6 µM | [3] 11.9 µM | CYP3A5 (gene 1577) 16 µM | [6] 21.9 µM | [8] 75.2 µM | [9] 74 µM
inactive: [2] | [4] | [5] | [7]

CCC(=O)C(CC(C)N(C)C)(c1ccccc1)c1ccccc1 (centres undefined)
active: [1] 36.2 µM
not listed: [5]
inactive: all other assays above

Cn1sc(Cl)cc1=O
inactive: all assays above

CC(C)(C)CC(C)(C)c1ccc(O)cc1
inactive: all assays above

CC(=O)[O][Hg][c]1ccccc1
inactive: [1] | [4]
active: [3] 26.9 µM | [5] 5 µM | CYP3A5 (gene 1577) 11 µM | [6] 13 µM | [8] 25.4 µM | [9] 82.8 µM

CCCCCCCCc1ccc(O)cc1
active: [6] 71.8 µM
not listed: [2] | [7]
inactive: all other assays above

O=C(Nc1ccc2[nH]ccc2c1)c1cc2cc(F)ccc2n1Cc1cccc(F)c1
active: [1] 18 µM | [4] 9.92 µM | [5] 75.6 µM | CYP3A5 (gene 1577) 92.9 µM | [6] 23.9 µM | [7] 30.7 µM | [8] 31.2 µM
inactive: [2] | [3] | [9]

ClCC(Cl)CCl
inactive: all assays above

O=c1[nH]c(=O)[nH]c(=O)[nH]1
inactive: all assays above

O=[N+]([O-])c1ccc(O)c([N+](=O)[O-])c1
active: [1] 89.7 µM | [2] 12.9 µM | [3] 12.5 µM | [5] 16.4 µM | CYP3A5 (gene 1577) 10.6 µM | [6] 18.7 µM | [7] 25.6 µM | [8] 17 µM | [9] 90.6 µM
inactive: [4]

CCOP(=S)(OCC)SCSP(=S)(OCC)OCC
active: [5] 50 µM | CYP3A5 (gene 1577) 0.236 µM | [6] 12.1 µM | [7] 9.92 µM | [9] 1.49 µM
inactive: [1] | [2] | [3] | [4] | [8]

COc1cc(-c2ccc(N)c(OC)c2)ccc1N
inactive: [1] | [2] | [3] | [4] | [5] | CYP3A5 (gene 1577) | [7] | [8] | [9]
active: [1] 80.3 µM | [2] 13.3 µM | [5] 82.9 µM | [6] 46.3 µM and 32.8 µM | [7] 57.4 µM

NC(=O)O
inactive: all assays above

CC12CC1(C)C(=O)N(c1cc(Cl)cc(Cl)c1)C2=O (centres undefined)
active: [6] 9.46 µM | [7] 16.9 µM
inactive: all other assays above

C=CC(=O)OCCCCCC(C)C
inactive: all assays above

CCC(C)(C)c1ccc(O)c(C(C)(C)CC)c1
inactive: all assays above

O=C(O)C(F)(F)C(F)(F)C(F)(F)C(F)(F)C(F)(F)C(F)(F)F
active: [5] 35 µM | [6] 22.5 µM
inactive: all other assays above
